{
  "source": "PubChem BioAssay AID2284387",
  "about": "(EPA ToxCast)",
  "note": "Inconclusive results are not listed. Active and inactive are the calls of the source. Rule for the calls: active = hit-call score of the fitted dose curve at least 0.9, where 1 is the maximum; inconclusive = response in the unintended direction; inactive = score below 0.9.",
  "data": [
    {"target": "human Peroxisome Proliferator-activated Receptor delta (PPARd) Agonism, conducted at France lab site, PPARD (gene 5467) (UniProt Q03181)", "sequence (Q03181 whole entry, looked up)": "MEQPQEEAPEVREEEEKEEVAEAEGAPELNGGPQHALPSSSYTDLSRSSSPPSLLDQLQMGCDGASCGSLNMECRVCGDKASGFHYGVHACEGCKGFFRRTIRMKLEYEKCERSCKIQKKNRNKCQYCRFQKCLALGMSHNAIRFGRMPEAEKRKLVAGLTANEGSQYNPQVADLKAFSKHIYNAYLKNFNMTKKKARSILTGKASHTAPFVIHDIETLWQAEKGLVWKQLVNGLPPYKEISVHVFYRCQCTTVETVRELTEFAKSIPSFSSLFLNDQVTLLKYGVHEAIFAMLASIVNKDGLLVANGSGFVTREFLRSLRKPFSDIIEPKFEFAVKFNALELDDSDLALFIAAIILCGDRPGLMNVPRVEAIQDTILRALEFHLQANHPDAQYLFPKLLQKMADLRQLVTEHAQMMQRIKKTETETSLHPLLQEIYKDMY", "experiment": "ERF_FR_NR_COA_hPPARD: Eurofins (ERF) Nuclear Receptor (NR) Functional Coactivator Assay for human Peroxisome Proliferator-activated Receptor delta (PPARd) Agonism, conducted at France lab site", "description": "ERF_FR_NR_COA_hPPARD is a biochemical, single-readout assay that uses extracted gene-proteins in a cell-free assay. Measurements were taken 2 hours after chemical dosing in a 384-well plate. See PPARdelta Human NHR Functional Agonist Coactivator Assay, Cerep.ERF_FR_NR_COA_hPPARD is an assay component calculated from the ERF_FR_NR_COA_hPPARD assay. It is designed to measure FRET using a type of binding reporter as detected by fluorescence intensity of GW0742 with fluorimetry technology.Data from the assay component ERF_FR_NR_COA_hPPARD was analyzed at the assay endpoint, ERF_FR_NR_COA_hPPARD, in the positive analysis fitting direction relative to DMSO as the negative control and baseline of activity. […]\nHistidine-tagged-PPARdelta (Ligand Binding Domain, 1.7 ul/ml proteins) are mixed with 50 nM biotin-tagged-C33 coactivator and 0.4 ug fluorescence acceptor (anti-histidine antibody coupled-beads) in an incubation buffer containing 20 mM Hepes/NaOH (pH 7.4), 80 mM Nacl, 0.08% Tween 20 and 0.8 mM DTT and 0.08% BSA. […] Thereafter, fluorescence donor (streptavidin coupled-beads) is added at a final concentration of 0.4 ug. Following 120 min incubation at 22C, the signal is measured at lambdaex=680 nm and lambdaem=520 and 620 nm using a microplate reader (EnVision, Perkin Elmer). The results are expressed as a percent of the control response to […] nM GW 0742. […]", "values": [
      {"smiles": "CC(C)(Oc1ccc(C(=O)c2ccc(Cl)cc2)cc1)C(=O)O", "outcome": "inactive"},
      {"smiles": "O=C(O)CCC(F)(F)C(F)(F)C(F)(F)F", "outcome": "inactive"}
    ]}
  ]
}
